Several values for one entry are separate records, joined by “and”; a condition that tells them apart may be missing. Equal entries are not always repeated. Records with an inconclusive call do not appear. The source holds several records for some structures; these can differ, active in one and inactive in another. Activity calls are given as the source filed them. Unless noted, the call rests on the fitted dose curve; in most records, active means well fitted curve in the direction sought with a large enough effect in the repeat runs; inconclusive means weak or mixed curves; inactive means no such curve, though single readings can be large; an effect the other way counts as inactive or inconclusive.
Assays:
[1] = qHTS assay to identify small molecule agonists of the RXR signaling pathway - cell viability counter screen (AID 1159529); further: nearly all actives have a fitted effect of over 50% in size; further: potency means the concentration at half of the fitted maximal effect
Summary of the method: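 HEK 293T RXRa-bla cells, 2% CS-FBS; 5 h settle; cpd 16 h 37 C, 5% CO2; CellTiter-Glo 30 min RT, luminescence. Tetraoctyl ammonium bromide as positive control.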

[2] = qHTS assay to identify small molecule antagonists of the retinoid acid receptor (RAR) signaling pathway - cell viability counter screen (AID 1159551); further: nearly all actives have a fitted effect of over 35% in size
Summary of the method: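 Viability of C3RL4 cells is quantified from ATP by luminescence after 6 h treatment at 37 C with compounds and 1 uM retinol.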

[3] = qHTS assay to identify small molecule antagonists of the retinoic acid receptor (RAR) signaling pathway (AID 1159552; further: nearly all actives have a fitted effect of over 50% in size; further: potency means the concentration at half of the fitted maximal effect)
Summary of the method: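 Cells of the C3RL4 line were seeded, incubated overnight, then dosed with compounds in DMSO followed immediately by retinol (1 uM final). Six hours later luciferase detection reagent went in; signal was measured after 30 min at RT.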

[4] = qHTS assay to identify small molecule agonists of the retinoic acid receptor (RAR) signaling pathway (AID 1159553); conditions: C3RL4 RARE luciferase reporter, agonist, 6 h; activation: at 73.3 µM (top of the series) unless noted
Summary of the method: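 Compounds dissolved in DMSO were pinned onto C3RL4 cells seeded the previous day, and plates were held 6 hr at 37 C. RARE-driven luciferase output was then read by luminescence.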

[5] = qHTS assay to identify small molecule antagonists of the estrogen related receptor (ERR) signaling pathway from Tox21 library - cell viability counter screen (AID 1224834); further: nearly all actives have a fitted effect of over 30% in size; further: potency means the concentration at half of the fitted maximal effect
Summary of the method: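 In this quantitative HTS format, ERR cells receive compounds in DMSO and are incubated for 17.5 h at 37 C. Live-cell protease activity is then detected with CellTiter-Fluor.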

[6] = biological target: Luciferin 4-monooxygenase (Photinus pyralis) (UniProt P08659); assay: qHTS assay to identify small molecule inhibitors of firefly luciferase (AID 1224835); further: nearly all actives have a fitted effect of over 25% in size
Sequence of Luciferin 4-monooxygenase (Photinus pyralis) (P08659 whole entry, looked up): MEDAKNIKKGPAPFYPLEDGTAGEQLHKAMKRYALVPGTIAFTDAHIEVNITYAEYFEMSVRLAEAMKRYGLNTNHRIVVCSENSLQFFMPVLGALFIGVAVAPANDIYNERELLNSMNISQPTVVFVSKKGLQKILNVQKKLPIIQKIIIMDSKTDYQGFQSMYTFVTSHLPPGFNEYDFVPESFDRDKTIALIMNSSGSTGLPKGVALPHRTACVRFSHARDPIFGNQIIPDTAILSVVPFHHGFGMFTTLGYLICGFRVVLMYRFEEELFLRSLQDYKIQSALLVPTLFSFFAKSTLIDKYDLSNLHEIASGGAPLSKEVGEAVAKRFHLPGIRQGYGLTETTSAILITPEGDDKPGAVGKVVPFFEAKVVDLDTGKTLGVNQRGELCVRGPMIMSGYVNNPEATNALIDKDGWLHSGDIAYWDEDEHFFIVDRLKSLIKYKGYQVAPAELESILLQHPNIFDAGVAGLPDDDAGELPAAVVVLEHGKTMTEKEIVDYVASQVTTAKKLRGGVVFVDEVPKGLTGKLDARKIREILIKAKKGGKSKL
Summary of the method: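 Biochemical qHTS: compounds run as interplate titrations against purified firefly enzyme, with D-luciferin and ATP each at its KM concentration. Light output recorded by CCD imaging.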

[7] = qHTS assay to identify small molecule agonists of the constitutive androstane receptor (CAR) signaling pathway - cell viability counter screen (AID 1224836); further: nearly all actives have a fitted effect of over 45% in size; further: potency means the concentration at half of the fitted maximal effect
Summary of the method: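 HepG2-CYP2B6-hCAR, 2500 cells/well, 4 h pre-incubation; cpd 15 conc + PK11195 0.75 uM final; 23 h, 37 C/5% CO2; CellTiter-Fluor, fluorescence.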

[8] = biological target: Nuclear receptor subfamily 1 group I member 3 (Homo sapiens) (UniProt Q14994); assay: qHTS assay to identify small molecule antagonists of the constitutive androstane receptor (CAR) signaling pathway (AID 1224838); further: nearly all actives have a fitted effect of over 40% in size
Sequence of Nuclear receptor subfamily 1 group I member 3 (Homo sapiens) (Q14994 whole entry, looked up): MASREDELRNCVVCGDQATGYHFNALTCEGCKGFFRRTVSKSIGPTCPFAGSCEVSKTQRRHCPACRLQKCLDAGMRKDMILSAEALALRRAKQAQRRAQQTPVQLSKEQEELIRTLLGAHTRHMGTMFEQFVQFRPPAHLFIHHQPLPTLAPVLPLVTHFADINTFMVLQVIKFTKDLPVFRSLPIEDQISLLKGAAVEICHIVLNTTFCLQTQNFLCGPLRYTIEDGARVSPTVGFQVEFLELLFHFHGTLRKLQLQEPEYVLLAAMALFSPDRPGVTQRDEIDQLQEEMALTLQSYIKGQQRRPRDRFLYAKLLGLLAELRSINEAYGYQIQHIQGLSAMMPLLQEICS
Summary of the method: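 CITCO-stimulated (50 nM final) HepG2 cells stably transfected with hCAR and CYP2B6-2.2kb luciferase were exposed to compounds at 15 concentrations for 24 h at 37 C/5% CO2. A luciferase reagent was added and luminescence recorded after 30 min.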

[9] = qHTS assay to identify small molecule antagonists of the estrogen related receptor signaling pathway with the pleiotropic PPARgamma coactivator (PGC) from Tox21 10K library - cell viability counter screen (AID 1224840; active means well fitted cell-killing curve with a large enough effect in the repeat runs, not every such curve was filed as active; further: nearly all actives have a fitted effect of over 40% in size)
Summary of the method: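 Viability counter screen, PGC/ERR cells: 17.5 h compound exposure at 37 C, CellTiter-Fluor fluorescence endpoint.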

[10] = biological target: Thyrotropin receptor (Homo sapiens) (UniProt P16473); assay: qHTS assay to identify small molecule agonists of the thyroid stimulating hormone receptor (TSHR) signaling pathway (AID 1224843; calls by dose curve; further: nearly all actives have a fitted effect of over 45% in size)
Sequence of Thyrotropin receptor (Homo sapiens) (P16473 whole entry, looked up): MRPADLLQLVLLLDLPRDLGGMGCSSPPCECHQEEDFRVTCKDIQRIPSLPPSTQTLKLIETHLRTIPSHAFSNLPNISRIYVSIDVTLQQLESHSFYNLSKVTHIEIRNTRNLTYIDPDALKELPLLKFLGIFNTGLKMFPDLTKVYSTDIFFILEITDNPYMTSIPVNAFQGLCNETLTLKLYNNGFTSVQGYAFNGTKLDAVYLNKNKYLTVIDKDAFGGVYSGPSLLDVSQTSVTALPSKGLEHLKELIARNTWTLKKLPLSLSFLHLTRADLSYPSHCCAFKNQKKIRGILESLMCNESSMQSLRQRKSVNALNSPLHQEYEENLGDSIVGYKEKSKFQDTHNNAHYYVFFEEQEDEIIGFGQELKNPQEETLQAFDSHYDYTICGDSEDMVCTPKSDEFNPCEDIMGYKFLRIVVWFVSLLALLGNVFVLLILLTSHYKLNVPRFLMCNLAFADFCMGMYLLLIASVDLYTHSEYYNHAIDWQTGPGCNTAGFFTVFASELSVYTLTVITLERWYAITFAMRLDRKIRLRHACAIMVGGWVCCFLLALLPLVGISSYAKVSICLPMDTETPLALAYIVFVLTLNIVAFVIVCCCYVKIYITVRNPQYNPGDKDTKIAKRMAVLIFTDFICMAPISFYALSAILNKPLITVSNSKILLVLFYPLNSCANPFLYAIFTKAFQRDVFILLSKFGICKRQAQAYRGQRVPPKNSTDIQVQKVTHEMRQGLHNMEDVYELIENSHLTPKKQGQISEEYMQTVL
Summary of the method: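 HEK293/TSHR, 800 cells/well; cpd 30 min RT; add cAMP-d2 + anti-cAMP-cryptate, 1 h RT; fluorescence read on plate reader. 15-pt titration, n=3.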

[11] = qHTS assay to identify small molecule antagonists of the estrogen related receptor signaling pathway with the pleiotropic PPARgamma coactivator (PGC) from Tox21 10K library (AID 1224841; call rule not given here; further: actives are mostly falling curves and most rising ones were filed inactive; nearly all actives have a fitted effect of over 50% in size)
Summary of the method: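 In the PGC/ERR line, DMSO solutions of test chemicals are pin-delivered to 2,000 cells/well six hours after dispensing. Following eighteen hours' incubation, One-Glo reagent is added and luminescence recorded.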

[12] = qHTS assay to identify small molecule agonists of the estrogen related receptor signaling pathway with the pleiotropic PPARgamma coactivator (PGC) from Tox21 10K library (AID 1224842); further: nearly all actives have a fitted effect of over 15% in size
Summary of the method: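 PGC/ERR reporter cell line, 2,000 cells per well, incubated 6 h at 37 C before 23 nL compound in DMSO was added. After 18 h at 37 C, One-Glo luminescence read following 30 min at room temperature.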

[13] = qHTS assay to identify small molecule antagonists of the constitutive androstane receptor (CAR) signaling pathway - cell viability counter screen (AID 1224837); further: nearly all actives have a fitted effect of over 45% in size
Summary of the method: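 In quantitative HTS format, compounds at 15 concentrations were applied to HepG2 cells double-transfected with hCAR and CYP2B6-2.2kb under 50 nM CITCO stimulation; live-cell protease activity was read after 23 hr via CellTiter-Fluor.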

[14] = biological target: Nuclear receptor subfamily 1 group I member 3 (Homo sapiens) (UniProt Q14994); assay: qHTS assay to identify small molecule agonists of the constitutive androstane receptor (CAR) signaling pathway (AID 1224839);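 further: HepG2 cells stably carrying human CAR and a CYP2B6 luciferase reporter; nearly all actives have a fitted effect of over 15% in size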
Summary of the method: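 HepG2-CYP2B6-hCAR cells, 2500/well, 4 h pre-incubation; compounds 15 conc.; PK11195 0.75 uM final; 24 h, 37 C/5% CO2; ONE-Glo luciferase read.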

[15] = qHTS assay to identify small molecule antagonists of the estrogen related receptor (ERR) signaling pathway - cell viability counter screen (AID 1224818)
Summary of the method: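 Cytotoxicity check run alongside the ERR antagonist screen: cells exposed to test compounds 17.5 h at 37 C, viability taken as CellTiter-Fluor fluorescence intensity.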

[16] = qHTS assay to identify small molecule antagonists of the estrogen related receptor (ERR) signaling pathway (AID 1224819;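 further: luminescence from an ERR-driven luciferase reporter measured with One-Glo reagent; nearly all actives have a fitted effect of over 50% in size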)
Summary of the method: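 ERR reporter cells were plated at 2,000 cells/well and left 6 h at 37 C/5% CO2 before pin-tool transfer of compounds in DMSO. After 18 h at 37 C, One-Glo was added and luminescence was read 30 min later at room temperature.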

[17] = qHTS assay to identify small molecule agonists of the estrogen related receptor (ERR) signaling pathway (AID 1224820)
Summary of the method: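 Luminescence readout (One-Glo, 30 min RT) from NTP-supplied ERR cell line exposed to compounds for 18 h at 37 C. Cells seeded 2,000 per well and pre-incubated 6 h before pin-tool compound transfer.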

[18] = tested on: estrogen-related receptor alpha (ERRalpha) with PGC-1alpha coactivator, human; assay: qHTS assay to identify small molecule antagonists of the estrogen related receptor signaling pathway with the pleiotropic PPARgamma coactivator (PGC) (AID 1224821; calls by dose curve)
Summary of the method: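 PGC/ERR reporter cells; 6 h pre-incubation 37 C/5% CO2; pin-tool compound in DMSO, 18 h 37 C; One-Glo added, 30 min RT; luminescence read. qHTS antagonist mode.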

[19] = qHTS assay to identify small molecule antagonists of the estrogen related receptor signaling pathway with the pleiotropic PPARgamma coactivator (PGC) cell viability counter screen (AID 1224822)
Summary of the method: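 Viable cell signal (CellTiter-Fluor, 30 min, 37 C/5% CO2) was measured in PGC/ERR cells after a 17.5 h compound incubation.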

[20] = qHTS assay to identify small molecule agonists of the estrogen related receptor signaling pathway with the pleiotropic PPARgamma coactivator (PGC) (AID 1224823)
Summary of the method: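 Luminescence readout (One-Glo, 30 min RT) from PGC/ERR cell line treated 18 h at 37 C with pin-tool-delivered DMSO compound solutions; cells plated 6 h before dosing. Quantitative HTS format.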

Measured: Potency

CCOC(=O)c1ccc(O)cc1
inactive: [1] | [2] | [3] | [4] | [5] | [6] | [7] | [8] | [9] | [10]

N#CCC(=O)O
not listed: [13] | [14] | [15] | [16] | [17] | [18] | [19] | [20]
inactive: all other assays above

C=C1C[C@]23C[C@@]1(O)CC[C@H]2[C@@]12C=C[C@H](O)[C@@](C)(C(=O)O1)[C@H]2[C@@H]3C(=O)O
inactive: [1] | [2] | [3] | [4] | [5] | [6] | [11] | [12] | [10]

CC(C)(CO)CO
inactive: [1] | [2] | [5] | [6] | [7] | [13] | [9] | [11] | [12] | [10]

C1CCCNCC1
not listed: [3] | [4] | [15] | [16] | [17] | [18] | [19] | [20]
inactive: all other assays above

CC(C)(C)NC[C@H](O)COc1nsnc1N1CCOCC1
inactive: [1] | [2] | [5] | [6] | [7] | [13] | [8] | [14] | [9]

CCc1cccc(O)c1
inactive: [1] | [5] | [6] | [7] | [13] | [8] | [10]

CCCCCCC(=O)O
inactive: [1] | [3] | [4] | [5] | [6] | [7] | [8] | [11] | [12] | [10]

O=C(O)Cc1c[nH]c2ccccc12
inactive: [1] | [5] | [6] | [7] | [13] | [8] | [9] | [11] | [12] | [10]

Cc1nnc(NS(=O)(=O)c2ccc(N)cc2)s1
inactive: [1] | [5] | [6] | [7] | [9] | [10]

Cc1ccncc1
inactive: [1] | [3] | [4] | [5] | [6] | [7] | [10]

COCN(COC)c1nc(N(COC)COC)nc(N(COC)COC)n1
inactive: [1] | [3] | [4] | [5] | [6] | [7] | [13] | [8] | [11] | [12] | [10]

CC(=O)OC[C@H]1O[C@@](COC(C)=O)(O[C@H]2O[C@H](COC(C)=O)[C@@H](OC(C)=O)[C@H](OC(C)=O)[C@H]2OC(C)=O)[C@@H](OC(C)=O)[C@@H]1OC(C)=O
inactive: [1] | [3] | [4] | [5] | [6] | [7] | [13] | [9] | [10]

CC(CN1c2ccccc2Sc2ccccc21)N(C)C (stereo not drawn)
55.5 µM (active) and inactive: [1]
active: [3] 27.6 µM and 48.6 µM and 26.6 µM | [5] 69.3 µM and 61.1 µM | [7] 54.5 µM
not listed: [2] | [4] | [9] | [13]
inactive: all other assays above

NC(=O)NC(N)=O
inactive: [1] | [3] | [4] | [5] | [6] | [7] | [13] | [8] | [9] | [10]

Cc1ccc(C(C)C)cc1
inactive: [1] | [3] | [4] | [5] | [6] | [7] | [8] | [14] | [9] | [10]

CC(=O)OC(C)(C)C1CC=C(C)CC1 (stereo not drawn)
not listed: [2] | [14] | [15] | [16] | [17] | [18] | [19] | [20]
inactive: all other assays above

C=C(CC(=O)O)C(=O)O
inactive: [1] | [3] | [4] | [5] | [6] | [9] | [10]

Cc1ccccc1Cl
inactive: [1] | [5] | [6] | [7] | [8] | [14] | [9] | [10]

O=C(NCC1CCCCN1)c1cc(OCC(F)(F)F)ccc1OCC(F)(F)F (stereo not drawn)
inactive: [1] | [5] | [7] | [8] | [10]

NC1CCCCC1N (stereo not drawn)
inactive: [1] | [3] | [4] | [5] | [7] | [8] | [9] | [11] | [12] | [10]

COc1ccc(N)c(OC)c1
inactive: [1] | [6] | [7] | [8] | [9] | [10]
inactive and 54.5 µM (active): [5]

OCCOCCOCCOCCOCCO
inactive: [1] | [3] | [4] | [5] | [7] | [9] | [11] | [12] | [10]

COC(=O)CCCCC(=O)OC
inactive: [1] | [3] | [4] | [5] | [6] | [7] | [9]

CCCCCNCCCCC
inactive: [1] | [3] | [4] | [5] | [6] | [7] | [13] | [8] | [14] | [10]

Cc1ccc(C)c(S(=O)(=O)O)c1
inactive: [1] | [3] | [4] | [5] | [6] | [7] | [13] | [8] | [14] | [10]

From PubChem BioAssay (Tox21)
